Measured values reported in PubChem BioAssay (Tox21).
Inconclusive results are not listed. Activity calls are given as the source filed them. Unless noted, calls follow the shape of the full dose curve.

Columns and labels:
[1] = qHTS assay to identify small molecule antagonists of the peroxisome proliferator-activated receptor delta (PPARd) signaling pathway - cell viability counter screen (AID 743213; active = well fitted curve in the direction sought with a large enough effect in the repeat runs; an effect the other way counts as inactive or inconclusive; also: nearly all actives have a fitted effect of over 50% in size)
Method in brief: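 HEK293H cells with the PPARd UAS-bla reporter, co-treated 17 h at 37 C with compounds and L165041 (300 nM final), were lysed with CellTiter-Glo. Luminescence indicated viable cell content.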

[2] = target: Bile acid receptor (Homo sapiens) (UniProt Q96RI1); assay: qHTS assay to identify small molecule antagonists of the farnesoid-X-receptor (FXR) signaling pathway (AID 743217; active = well fitted inhibition curve with a large enough effect in the signal ratio in the repeat runs, not every such curve was filed as active; the % refers to the signal ratio)
Sequence of Bile acid receptor (Homo sapiens) (Q96RI1 whole entry, looked up): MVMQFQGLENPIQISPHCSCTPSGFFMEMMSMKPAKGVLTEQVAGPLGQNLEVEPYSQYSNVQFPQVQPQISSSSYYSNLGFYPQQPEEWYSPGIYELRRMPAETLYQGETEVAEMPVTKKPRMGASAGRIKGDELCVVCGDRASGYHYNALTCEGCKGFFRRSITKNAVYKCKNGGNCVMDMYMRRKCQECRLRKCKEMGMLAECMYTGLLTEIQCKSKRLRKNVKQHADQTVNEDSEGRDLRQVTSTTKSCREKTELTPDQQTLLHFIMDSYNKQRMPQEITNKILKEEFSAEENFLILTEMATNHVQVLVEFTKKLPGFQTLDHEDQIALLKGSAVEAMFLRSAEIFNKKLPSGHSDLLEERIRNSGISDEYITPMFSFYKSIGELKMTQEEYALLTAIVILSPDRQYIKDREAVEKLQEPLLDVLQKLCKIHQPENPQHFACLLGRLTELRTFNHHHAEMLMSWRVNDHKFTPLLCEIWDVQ
Method in brief: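 FRET fluorescence after 2 h room-temperature LiveBLAzer loading gives the readout. Prior step: FXR-bla HEK 293T cells, seeded and incubated 5 h, received test compounds plus 50 uM final CDCA for 16 h at 37 °C.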

[3] = qHTS assay to identify small molecule agonists of the farnesoid-X-receptor (FXR) signaling pathway - cell viability counter screen (AID 743218; active = well fitted curve in the direction sought with a large enough effect in the repeat runs; an effect the other way counts as inactive or inconclusive; also: nearly all actives have a fitted effect of over 45% in size)
Method in brief: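 Readout: CellTiter-Glo luminescence, 30 min RT, multiplexed after the FXR-bla FRET reading. HEK 293T FXR-UAS-bla cells received compound 5 h post-plating and were incubated 16 h at 37 C.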

[4] = target: Bile acid receptor (Homo sapiens) (UniProt Q96RI1); assay: qHTS assay to identify small molecule agonists of the farnesoid-X-receptor (FXR) signaling pathway (AID 743220; active = well fitted activation curve with a large enough effect in the signal ratio in the repeat runs, not every such curve was filed as active; the % refers to the signal ratio)
Method in brief: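 FXR-UAS-bla HEK 293T cells carrying a UAS-driven beta-lactamase reporter were plated for 5 h at 37C/5% CO2, then exposed to DMSO-dissolved Tox21 10K compounds for 16 h at 37C. A LiveBLAzer B/G FRET substrate was loaded for 2 h at room temperature before fluorescence reading.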

[5] = qHTS assay to identify small molecule antagonists of the farnesoid-X-receptor (FXR) signaling pathway - cell viability counter screen (AID 743221; active = well fitted cell-killing curve with a large enough effect in the repeat runs, not every such curve was filed as active; also: nearly all actives have a fitted effect of over 50% in size)
Method in brief: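 HEK 293T FXR-bla cells, 5 h pre-incubation; compound + CDCA 50 uM final, 16 h, 37 C; beta-lactamase FRET read first, then CellTiter-Glo luminescence, 30 min RT.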

[6] = target: Vitamin D3 receptor (Homo sapiens) (UniProt P11473); assay: qHTS assay to identify small molecule antagonists of the vitamin D receptor (VDR) signaling pathway (AID 743223; active = well fitted inhibition curve with a large enough effect in the signal ratio in the repeat runs, not every such curve was filed as active; the % refers to the signal ratio)
Sequence of Vitamin D3 receptor (Homo sapiens) (P11473 whole entry, looked up): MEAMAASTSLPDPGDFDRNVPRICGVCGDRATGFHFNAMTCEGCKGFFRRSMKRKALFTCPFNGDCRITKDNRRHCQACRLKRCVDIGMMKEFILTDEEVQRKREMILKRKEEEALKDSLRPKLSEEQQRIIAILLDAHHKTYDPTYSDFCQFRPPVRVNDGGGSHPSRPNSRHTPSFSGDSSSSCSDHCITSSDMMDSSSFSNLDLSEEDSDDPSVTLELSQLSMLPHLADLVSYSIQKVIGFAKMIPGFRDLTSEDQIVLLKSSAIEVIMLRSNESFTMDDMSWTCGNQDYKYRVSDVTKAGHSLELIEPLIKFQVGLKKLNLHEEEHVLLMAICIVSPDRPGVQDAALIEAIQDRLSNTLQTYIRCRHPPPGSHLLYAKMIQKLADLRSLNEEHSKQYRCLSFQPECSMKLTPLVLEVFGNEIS
Method in brief: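 Beta-lactamase reporter read-out: FRET substrate fluorescence after 2 h at room temperature, following 16 h exposure of VDR-bla cells to test compound plus 3 nM (final) 1alpha,25-dihydroxyvitamin D3 agonist at 37C.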

[7] = qHTS assay to identify small molecule agonists of the vitamin D receptor (VDR) signaling pathway - cell viability counter screen (AID 743224; active = well fitted curve in the direction sought with a large enough effect in the repeat runs; an effect the other way counts as inactive or inconclusive; also: series mostly up to about 63 µM; nearly all actives have a fitted effect of over 50% in size)
Method in brief: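 In parallel with the bla FRET readout, cytotoxicity toward VDR-bla cells after 16 h compound exposure was assessed by CellTiter-Glo, with luminescence recorded after a 30 min room-temperature incubation.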

[8] = qHTS assay to identify small molecule antagonists of the vitamin D receptor (VDR) signaling pathway - cell viability counter screen (AID 743225; active = well fitted curve in the direction sought with a large enough effect in the repeat runs; an effect the other way counts as inactive or inconclusive; also: nearly all actives have a fitted effect of over 50% in size)
Method in brief: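 Viability counter screen run in the same wells as the beta-lactamase reporter assay: HEK 293T VDR-UAS-bla cells, 16 h compound exposure at 37C with 3 nM (final) 1-alpha,25-dihydroxyvitamin D3. CellTiter-Glo luminescence, 30 min, room temperature.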

[9] = qHTS assay to identify small molecule agonists of the NFkB signaling pathway - cell viability counter screen (AID 1159515); also: series mostly up to about 61 µM; nearly all actives have a fitted effect of over 55% in size
Method in brief: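 Plate 2,000 NFkB-bla ME-180 cells/well; incubate overnight. Add compounds, 5 hr at 37 C. Add FRET substrate, 1.5 hr RT. Add CellTiter-Glo, 30 min RT; read luminescence.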

[10] = qHTS assay to identify small molecule agonists of the endoplasmic reticulum stress response signaling pathway (AID 1159516; active = well fitted activation curve with a large enough effect in the signal ratio in the repeat runs, not every such curve was filed as active; the % refers to the signal ratio)
Method in brief: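 Beta-lactamase expression from the ER stress response element in HeLa reporter cells is quantified with the LiveBLAzer B/G FRET substrate, read at 405 nm excitation after 2 hr at room temperature, following 5 hr compound treatment at 37 C.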

[11] = qHTS assay to identify small molecule agonists of the endoplasmic reticulum stress response signaling pathway - cell viability counter screen (AID 1159517)
Method in brief: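 Steps: seed 1,500 ESRE-bla HeLa cells per well; incubate overnight at 37 C, 5% CO2; add compounds in DMSO for 5 hr; run FRET substrate 2 hr RT; add CellTiter-Glo, wait 30 min, read luminescence.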

[12] = qHTS assay to identify small molecule antagonists of the retinoid-related orphan receptor gamma (ROR-gamma) signaling pathway - cell viability counter screen (AID 1159520; active = well fitted curve in the direction sought with a large enough effect in the repeat runs; an effect the other way counts as inactive or inconclusive; also: nearly all actives have a fitted effect of over 50% in size)
Method in brief: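 Tet-on ROR gamma CHO cells were given compounds for 2 hr, then doxycycline hyclate at 1 uM final, and incubated 16 hr at 37 C. Viability was measured as ATP content by CellTiter-Glo luminescence.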

[13] = target: Nuclear receptor ROR-gamma (Homo sapiens) (UniProt P51449); assay: qHTS assay to identify small molecule antagonists of the retinoid-related orphan receptor gamma (ROR-gamma) signaling pathway (AID 1159521; active = well fitted curve in the direction sought with a large enough effect in the repeat runs; an effect the other way counts as inactive or inconclusive)
Method in brief: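 Luminescence readout (ONE-Glo, 30 min RT) after 16 h doxycycline induction; loss of signal scored as antagonism. CHO cells with TET-inducible RORγ and RORE-LUC reporter; compounds added 2 h before 1 uM final doxycycline.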

[14] = qHTS assay to identify small molecule agonists of the AP-1 signaling pathway - cell viability counter screen (AID 1159525); also: nearly all actives have a fitted effect of over 55% in size
Method in brief: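 Same-well cytotoxicity counter screen of the Tox21 10K library in ME-180 cells. The readout is ATP-dependent luminescence after 5 h compound treatment. Data are normalised to DMSO and tetra n-octyl ammonium bromide controls.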

[15] = qHTS assay to identify small molecule agonists of the AP-1 signaling pathway (AID 1159526)
[16] = qHTS assay to identify small molecule agonists of the RXR signaling pathway - cell viability counter screen (AID 1159529; active = well fitted curve in the direction sought with a large enough effect in the repeat runs; an effect the other way counts as inactive or inconclusive; also: nearly all actives have a fitted effect of over 50% in size; also: potency is read from the fitted curve at half-maximal effect)
Method in brief: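 Luminescence from CellTiter-Glo (30 min, RT) measured viability in the same wells as the beta-lactamase reporter readout. Cells: GeneBLAzer RXR-alpha HEK 293T, 2% charcoal-stripped FBS. Compound exposure 16 hr, 37 C.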

[17] = target: Peroxisome proliferator-activated receptor delta (Homo sapiens) (UniProt Q03181); assay: qHTS assay to identify small molecule agonists of the peroxisome proliferator-activated receptor delta (PPARd) signaling pathway (AID 743212)
Sequence of Peroxisome proliferator-activated receptor delta (Homo sapiens) (Q03181 whole entry, looked up): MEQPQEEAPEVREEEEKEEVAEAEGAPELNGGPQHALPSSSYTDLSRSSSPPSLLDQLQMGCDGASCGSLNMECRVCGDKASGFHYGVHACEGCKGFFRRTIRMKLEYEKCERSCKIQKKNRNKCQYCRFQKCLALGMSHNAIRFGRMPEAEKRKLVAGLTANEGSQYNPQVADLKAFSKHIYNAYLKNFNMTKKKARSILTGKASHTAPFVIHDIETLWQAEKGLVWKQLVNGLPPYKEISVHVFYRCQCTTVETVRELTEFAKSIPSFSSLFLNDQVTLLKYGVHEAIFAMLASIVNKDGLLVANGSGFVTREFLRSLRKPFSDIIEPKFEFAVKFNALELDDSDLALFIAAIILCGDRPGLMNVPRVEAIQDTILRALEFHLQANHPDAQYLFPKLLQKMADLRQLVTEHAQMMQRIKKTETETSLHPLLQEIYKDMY
Method in brief: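 Read-out: beta-lactamase FRET fluorescence after 2 h room-temperature incubation with LiveBLAzer B/G substrate. Cells were HEK293H carrying a UAS-bla reporter for PPARd, treated at 37 C with DMSO-dissolved compounds.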

[18] = target: Retinoic acid receptor RXR-alpha (Homo sapiens) (UniProt P19793); assay: qHTS assay to identify small molecule agonists of the RXR signaling pathway (AID 1159527); also: nearly all actives have a fitted effect of over 35% in size
Sequence of Retinoic acid receptor RXR-alpha (Homo sapiens) (P19793 whole entry, looked up): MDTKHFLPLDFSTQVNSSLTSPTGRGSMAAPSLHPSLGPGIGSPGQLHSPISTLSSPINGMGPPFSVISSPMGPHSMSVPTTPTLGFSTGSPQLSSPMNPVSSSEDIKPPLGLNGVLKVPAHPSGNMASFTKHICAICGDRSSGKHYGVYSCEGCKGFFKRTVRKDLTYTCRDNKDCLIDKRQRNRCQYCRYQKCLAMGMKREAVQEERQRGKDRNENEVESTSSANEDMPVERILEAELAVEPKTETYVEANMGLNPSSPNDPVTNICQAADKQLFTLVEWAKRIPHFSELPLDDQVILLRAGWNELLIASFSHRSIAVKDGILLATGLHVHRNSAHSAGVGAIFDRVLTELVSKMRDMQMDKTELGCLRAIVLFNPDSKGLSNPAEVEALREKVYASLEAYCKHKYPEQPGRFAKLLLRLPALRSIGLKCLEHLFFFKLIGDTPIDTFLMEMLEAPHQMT
Method in brief: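 Agonist mode; 9-cis retinoic acid positive control. HEK 293T UAS-bla reporter cells, 2% charcoal-stripped FBS, 16 hr compound exposure at 37 C/5% CO2. LiveBLAzer B/G FRET substrate 2 hr RT; ex 405, em 460/530 nm.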

[19] = target: Peroxisome proliferator-activated receptor delta (Homo sapiens) (UniProt Q03181); assay: qHTS assay to identify small molecule antagonists of the peroxisome proliferator-activated receptor delta (PPARd) signaling pathway (AID 743215; active = well fitted inhibition curve with a large enough effect in the signal ratio in the repeat runs, not every such curve was filed as active; the % refers to the signal ratio;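 also: cells stimulated with agonist L165041 at 300 nM final during compound exposure; series mostly up to about 62 µM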)
Method in brief: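 Fluorescence from cleaved LiveBLAzer B/G FRET substrate (2 h, room temperature) reports PPARd-driven beta-lactamase in HEK293H UAS-bla cells. Cells had been treated 17 h at 37 C with compound plus 300 nM final L165041.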

[20] = target: Vitamin D3 receptor (Homo sapiens) (UniProt P11473); assay: qHTS assay to identify small molecule agonists of the vitamin D receptor (VDR) signaling pathway (AID 743222)
Method in brief: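 Following 4 h attachment at 37C, VDR-bla cells (2,000 per well) received DMSO-dissolved compounds or controls. After 16 h incubation, LiveBLAzer B/G FRET substrate was added and fluorescence read 2 h later at room temperature.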

Measured: Potency

CCN(C=O)CC
active: [16] 50.3 µM
not listed: [17] | [18] | [19] | [20]
inactive: all other assays above

O=C(O)c1cn(C2CC2)c2cc(N3CCNCC3)c(F)cc2c1=O
not listed: [6] | [7] | [8] | [16] | [19] | [20]
inactive: all other assays above

CC(C)(C)OC(=O)c1cccc(N)c1
not listed: [2] | [4] | [7] | [18]
inactive: all other assays above

CC(C)(C#N)Nc1nc(Cl)nc(NC2CC2)n1
not listed: [1] | [6] | [16]
inactive: all other assays above

CCOc1ccccc1OCC
not listed: [1] | [2] | [4] | [16]
inactive: all other assays above

O=C1c2ccccc2C(=O)c2cc(O)ccc21
not listed: [1] | [2] | [4] | [18]
inactive: all other assays above

CC(C)(C)C(=O)Oc1ccc(S(=O)(=O)Nc2ccccc2C(=O)NCC(=O)O)cc1
not listed: [3] | [16] | [18]
inactive: all other assays above

NCCCC(N)(C(=O)O)C(F)F (stereo unspecified)
not listed: [2] | [4] | [7] | [17] | [18] | [19]
inactive: all other assays above

O=C(CO)[C@@H](O)[C@H](O)[C@@H](O)CO
not listed: [2] | [4] | [6] | [16] | [17] | [19] | [20]
inactive: all other assays above

O=C(O)Cc1csc(-c2ccc(Cl)cc2)n1
not listed: [2] | [3] | [4] | [18] | [19]
inactive: all other assays above

NC(=O)NC1N=C([O][Al])NC1=O (stereo unspecified)
not listed: [6] | [17] | [18] | [19] | [20]
inactive: all other assays above

CCCCc1nc(Cl)c(CO)n1Cc1ccc(-c2ccccc2-c2nn[nH]n2)cc1
not listed: [1] | [6] | [16] | [20]
inactive: all other assays above

NC(CCC(=O)O)C(=O)O (stereo unspecified)
not listed: [2] | [4] | [6] | [18]
inactive: all other assays above

N[C@@H](CCC(=O)O)C(=O)O
not listed: [2] | [3] | [4] | [7] | [16]
inactive: all other assays above
